Assay results taken from PubChem BioAssay AID651791 (National Center for Advancing Translational Sciences (NCATS), 2012).
Records with an inconclusive call do not appear. The source made the active and inactive calls. Calls follow the shape of the dose curve; as a rule, active = well fitted inhibition curve with a large enough effect; inconclusive = small, poorly fitted or top-dose-only effect; inactive = no such curve, though single readings can be large or run the other way.

assay: InCell qHTS Assay for Inhibitors of the mTORC1 Signaling Pathway in MEF (Tsc2-/-, p53-/-) Cells: Hit Validation; details: phospho-rpS6 immunofluorescence, 24 h; activity change, negative = inhibition: at 38.3 µM (top of the series);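 also: phospho-S6 Ser235/236 signal normalized to propidium iodide cell count per well; nearly all actives have a fitted effect of over 75% in size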
Potency is read from the fitted curve at half-maximal effect.

SMILES	activity change, negative = inhibition [%]	Potency
CCN(CC)c1ccc(NC(=O)CCS(=O)(=O)c2cccc3nsnc23)c(C)c1	-100	
CCSc1oc(-c2ccc(F)cc2)nc1S(=O)(=O)c1ccc(C)cc1	-100	
O=C(Nc1cccc(NC(=O)c2ccccc2Cl)c1)c1cccc(Br)c1	-100	
CCOc1ccc(S(=O)(=O)Nc2ccc(OC)c(Cl)c2)c2cccnc12	-100	
Cc1ccc(NC(=O)c2nc(S(=O)(=O)Cc3cccc(C)c3)ncc2Cl)cc1		14.7 µM (active)
COc1ccc(N2CCN(C(=O)C3CCN(Cc4nc(-c5ccc(Cl)cc5)oc4C)CC3)CC2)cc1	-100	
COc1cc(OC)c(NS(=O)(=O)c2ccc3c(c2)CCCN3C(C)=O)cc1Cl	-100	
CCC(C)NC(=O)c1sc2nc(C)c(C(=O)Nc3ccc(C)cc3C)c(-c3ccc(Cl)cc3)c2c1N (configuration not stated)	-100	
Cc1ccc(-c2noc(CCC(=O)N(C)c3ccccc3F)n2)cc1	-100	
CCn1c(=N)n(CCOc2ccc(Br)cc2)c2ccccc21		14.7 µM (active)
COc1cc(-c2ccno2)ccc1S(=O)(=O)N1CCN(c2cc(C)ccc2C)CC1	-100	
CC1=C(C(=O)OC2CCCC2)C(c2ccccc2Cl)CC(=O)N1 (configuration not stated)	-100	
O=S(=O)(c1ccccc1)n1nc(-c2ccc(Cl)cc2)nc1NCc1ccccc1	-5.06	
CCCOCc1cc(CN2CCN(c3ccccc3OC)CC2)c(O)c2ncccc12		11.7 µM (active)
CCOc1cc(CNc2ccc(O)cc2)cc(Cl)c1OCc1ccccc1	-100	
CCn1c(CN2CCC(C)CC2)nc2cc(NC(=O)c3ccccc3[N+](=O)[O-])ccc21	-100	
O=C(C1CCN(c2nc3ccccc3[nH]2)CC1)N1CCN(c2cccc(Cl)c2)CC1	-100	
Cc1cccc(CSc2cn(CC(=O)N3CCCCCC3)c3ccccc23)c1	-100	
COc1ccccc1-c1cc(C(=O)Nc2cc(OC)c(OC)c(OC)c2)no1	1.72	

SMILES	activity change, negative = inhibition [%]	Potency
COc1ccc(CCCc2nnc(SCC(=O)Nc3ccc(OC)cc3)o2)cc1	-100	
COc1ccc(-c2n[nH]c3c2C(c2ccc(O)cc2)N(c2ccc(Br)cc2)C3=O)cc1 (configuration not stated)	-100	
Cc1cc(NC(=O)c2ccco2)cc(-c2nc3cc(Cl)ccc3o2)c1O	-4.63	
Cn1nnnc1SCCCNCc1ccccc1OCc1ccc(Cl)cc1	-12.8	
COc1cccc(C(=O)Nc2ccc(-c3cc(C(F)(F)F)nn3-c3ccccc3)cc2)c1	-100	
CCOC(=O)c1ccc(N2C(=O)c3n[nH]c(-c4cccs4)c3C2c2cccc(F)c2)cc1 (configuration not stated)	-100	
COC(=O)c1ccccc1NC(=O)Cn1c(=O)n(-c2ccc(C)cc2)c(=O)c2ccccc21	-18.6	
CCCCOCc1cc(CN2CCN(c3cccc(Cl)c3)CC2)c(O)c2ncccc12	-100	
CC1CCN(S(=O)(=O)c2ccc(C(=O)Nc3sc4c(c3C(N)=O)CC(C)(C)NC4(C)C)cc2)CC1		14.7 µM (active)
O=C(Nc1ccc(F)c(Cl)c1)c1cc(S(=O)(=O)N2CCCc3ccccc32)ccc1F	-100	
Oc1ccc(NCc2ccccc2OCc2ccc(Cl)cc2)cc1	-100	
COc1ccc(N2CCN(C(=O)C(C)n3nc(C)c4sc5ccccc5c4c3=O)CC2)cc1 (configuration not stated)	-100	
Cc1ccc2sc(N(CCCN(C)C)C(=O)c3ccco3)nc2c1C	-25.4	
COc1ccc(C)cc1NC(=O)CCNS(=O)(=O)c1cccc2nonc12	-100	
Cc1cccc(Oc2coc3cc(OCC(=O)NC4CCCCC4)ccc3c2=O)c1	-100	
Cc1cccc(N(C)S(=O)(=O)c2ccc(-c3cc(C)no3)s2)c1	-9.17	
O=C(c1ccc(CS(=O)c2ccccc2Cl)o1)N1CCN(c2cccc(Cl)c2)CC1 (configuration not stated)	-100	
COc1ccc2c(c1)CCc1c(C(=O)Nc3c(C)nn(Cc4ccc(Cl)cc4)c3C)noc1-2	-100	
